Molecules are shown by their SMILES. The panel holds about 83,000 compounds, 20% with a hit somewhere; the sample as a whole holds those more often.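 Single-dose data. Exposure time 48 hours. Values below 10 considered active.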 Unmarked numbers belong to inactive results. Active and inactive are the calls of the source.

The first assay deals with SR leukemia. The experiment in a line: NCI-60 one-dose screen, 48 h (100 = growth as untreated, 0 = no growth, -100 = all killed). The settings on record: 10 µM unless noted.
Consider `CCN(CC)Cc1cccc(C(=O)OC)c1`, for which the growth is 95%.

Turning to `COc1ccc(-c2nc3c(N)c(CO)c(C)nc3o2)cc1`, the growth was 100%.

In the case of `COc1ccc(NC(=O)c2nc(-c3cc(OC)c(OC)c(OC)c3)n(-c3cccc4ccccc34)n2)cc1OC`, the growth was 33.1%.

The subject of the next assay is RPMI-8226 leukemia. Described as above. Particulars: 10 µM unless noted.
Turning to `C=CCn1c(C)nc2cc(Nc3nc(N4CCCC4)nc4ccccc34)ccc21`, the growth was 55%.

Take `Cc1ccc(/C=C/c2c(C(=O)/C=C/c3ccc(Cl)cc3)c(C)nc3ccccc23)cc1`: the growth is -31.7% (active).

Take `C=CCOC1=CC(=O)c2ccccc2C1=O`: the growth is 92.7%.

As to `c1ccc(-c2nc([P+](c3ccccc3)(c3ccccc3)c3ccccc3)c(N3CCOCC3)o2)cc1`, the growth was -28.5% (active).

For `O=C(COc1ccc(/C=C2\Oc3ccccc3C2=O)cc1)Nc1nc2c(s1)CCCC2`, the growth is -86.3% (active).

`COc1ccc(C2c3ccc4ccccc4c3Oc3nc(C)[nH]c(=O)c32)cc1` (stereo not drawn): the growth was 102%.

With `CN(C)c1ccc(-c2ccc3[nH]c(=O)nc(-c4ccccc4)c3c2)cn1`, the growth is 56.5%.

For `Cc1cc(/C=C\c2ccc3ccccc3[n+]2C)c(O)c2ncccc12`, the growth is 14%.

Consider `O=C1N=c2cc3c(cc2=C/C1=C/c1sc(=S)n(CCc2ccc(O)cc2)c1O)OCCO3`, for which the growth is 33.4%.

Consider `N#Cc1nc(C#N)c(Sc2ccccc2)c(Sc2ccccc2)c1Sc1ccccc1`, for which the growth was 0.263% (active).

`Cc1cc(NCCCCNc2ccnc3cc(Cl)ccc23)nc(Nc2ccc(C(=O)N3CCCC3)cc2)n1`: the growth is 2.17% (active).

Regarding `CC(C)CCC[C@@H](C)[C@H]1CC[C@H]2[C@@H](Nc3ccc(O)cc3)CCC[C@]12C`, the growth is 96.6%.

Take `O=C(c1ccccc1)c1c(/C=C/c2ccc(Cl)cc2)nc2ccccc2c1/C=C/c1cccs1`: the growth is 94.6%.

`CN1CCN(CCCOc2ccc3nc(Nc4ccc(F)c(F)c4)ccc3c2)CC1`: the growth was 28.8%.

In the case of `CS(=O)c1cccc(-c2ccc3nc(N)n(-c4ccc(C(F)(F)F)cc4)c(=O)c3c2)c1` (stereo not drawn), the growth is 97.4%.

For `COc1ccc2[nH]c(O)c(/C=c3/cc4c(c(-c5ccc(F)c(OC)c5)n3)=Nc3ccccc3-4)c2c1`, the growth is -20.4% (active).

With `CC(=O)C(C)Cc1cc2c(cc1C)C(C)(C)CCC2(C)C` (stereo not drawn), the growth is 100%.

As for `COc1cc(/C=C2\C(=O)ON=C2C)cc(OC)c1OC`, the growth is 95.9%.

For `CCCCn1c(=O)c2c(nc3n2CCCN3CCc2ccc(OCC(=O)NCCN(CC)CC)cc2)n(CCCC)c1=O`, the growth is 61.5%.

`COc1cc2c(cc1-c1c(C)noc1C)ncc1nc(C3CCC(F)(F)CC3)n(C3CCC(OC(F)F)CC3)c12` (stereo not drawn): the growth is 20%.

As for `CCN(CCNc1ccc(C)c2sc3ccccc3c(=O)c12)CC(C)(C)O`, the growth is 13.5%.

Turning to `CCCCCCCCCCCCCCCCCCOc1ccccc1CC(=O)OCCC[N+](C)(C)C`, the growth is 38.1%.

For `COc1ccc(C(=NN=C(N)N)c2ccc(OC)cc2)cc1`, the growth is 49.4%.

With `Cc1c(C(=O)N[C@@H](Cc2ccccc2)C(=O)C(=O)NCCc2ccccc2)[nH]c2ccccc2c1=O`, the growth is 89.8%.

Consider `CC1(c2ccccc2)NC(=O)N(NC(=O)CSc2nc(-c3cccs3)nc3ccccc23)C1=O` (stereo not drawn), for which the growth was 72.9%.

With `CCN(CC)Cc1cccc(C(=O)OC)c1`, the growth is 91.8%.

As for `CCCCc1ccc(Nc2ccc(Nc3ccc(CCCC)cc3S(=O)(=O)O)c3c2C(=O)c2ccccc2C3=O)c(S(=O)(=O)O)c1`, the growth is 52%.

Regarding `O=C(Nc1ccc(Cl)cc1)Nc1ccc(Cl)c(C(F)(F)F)c1`, the growth is -32.9% (active).

In the case of `COc1cc(/C=N/Nc2ncc(-c3cc4cc5c(cc4o3)OCO5)s2)cc(OC)c1OC`, the growth was 6.26% (active).

As to `c1ccc(Nc2nc(-c3ccccn3)cs2)nc1`, the growth is 14.6%.

With `Cc1ccc(S(=O)(=O)Oc2cc(OS(=O)(=O)c3ccc(C)cc3)cc(OS(=O)(=O)c3ccc(C)cc3)c2)cc1`, the growth is 88.6%.

Turning to `COc1ccc(NC(=O)c2nc(-c3cc(OC)c(OC)c(OC)c3)n(-c3cccc4ccccc34)n2)cc1OC`, the growth was 11.6%.

Regarding `COc1ccc(C2C(c3nn[nH]n3)=C(N)Oc3c2ccc2ccccc32)cc1` (stereo not drawn), the growth was 66.5%.

For a further assay, the system named is OVCAR-8 ovarian. Described as above. The settings on record: 10 µM unless noted.
As to `C=CCn1c(C)nc2cc(Nc3nc(N4CCCC4)nc4ccccc34)ccc21`, the growth is 84.1%.

For the compound `Cc1ccc(/C=C/c2c(C(=O)/C=C/c3ccc(Cl)cc3)c(C)nc3ccccc23)cc1`, the growth is 13%.

Regarding `C=CCOC1=CC(=O)c2ccccc2C1=O`, the growth is 57.2%.

As for `Cn1cc(-c2csc(-c3ccccc3)n2)c2cccnc21`, the growth is 2.29% [100 µM] (active).

Take `c1ccc(-c2nc([P+](c3ccccc3)(c3ccccc3)c3ccccc3)c(N3CCOCC3)o2)cc1`: the growth is 1.55% (active).

Consider `O=C(COc1ccc(/C=C2\Oc3ccccc3C2=O)cc1)Nc1nc2c(s1)CCCC2`, for which the growth is 6.97% (active).

For the compound `COc1ccc(C2c3ccc4ccccc4c3Oc3nc(C)[nH]c(=O)c32)cc1` (stereo not drawn), the growth was 101%.

Take `CN(C)c1ccc(-c2ccc3[nH]c(=O)nc(-c4ccccc4)c3c2)cn1`: the growth is 63.8%.

Regarding `O=C1/C(=C\c2c[nH]c3ccccc23)c2ccccc2N1c1c(Cl)cccc1Cl`, the growth was 8.34% (active).

As to `Cc1cc(/C=C\c2ccc3ccccc3[n+]2C)c(O)c2ncccc12`, the growth was 6.2% (active).

For the compound `O=C1N=c2cc3c(cc2=C/C1=C/c1sc(=S)n(CCc2ccc(O)cc2)c1O)OCCO3`, the growth was 28.6%.

Consider `N#Cc1nc(C#N)c(Sc2ccccc2)c(Sc2ccccc2)c1Sc1ccccc1`, for which the growth is 3.62% (active).

As to `Cc1cc(NCCCCNc2ccnc3cc(Cl)ccc23)nc(Nc2ccc(C(=O)N3CCCC3)cc2)n1`, the growth is 11.5%.

As to `CC(C)CCC[C@@H](C)[C@H]1CC[C@H]2[C@@H](Nc3ccc(O)cc3)CCC[C@]12C`, the growth was 97.6%.

For the compound `O=C(c1ccccc1)c1c(/C=C/c2ccc(Cl)cc2)nc2ccccc2c1/C=C/c1cccs1`, the growth was 98%.

For the compound `CC(=O)n1c(-c2ccc(Cl)cc2)nc2c(c1=O)C(c1ccc(Cl)cc1)c1sc3c(Cl)cccc3c1O2` (stereo not drawn), the growth is -31.5% (active).

`CN1CCN(CCCOc2ccc3nc(Nc4ccc(F)c(F)c4)ccc3c2)CC1`: the growth is 53.1%.

With `CS(=O)c1cccc(-c2ccc3nc(N)n(-c4ccc(C(F)(F)F)cc4)c(=O)c3c2)c1` (stereo not drawn), the growth was 96.3%.

For `COc1ccc2[nH]c(O)c(/C=c3/cc4c(c(-c5ccc(F)c(OC)c5)n3)=Nc3ccccc3-4)c2c1`, the growth was 60.4%.

Take `CC(=O)C(C)Cc1cc2c(cc1C)C(C)(C)CCC2(C)C` (stereo not drawn): the growth is 101%.

As for `COc1cc(/C=C2\C(=O)ON=C2C)cc(OC)c1OC`, the growth is 99.7%.

For the compound `CCCCn1c(=O)c2c(nc3n2CCCN3CCc2ccc(OCC(=O)NCCN(CC)CC)cc2)n(CCCC)c1=O`, the growth was 60.8%.

For the compound `COc1cc2c(cc1-c1c(C)noc1C)ncc1nc(C3CCC(F)(F)CC3)n(C3CCC(OC(F)F)CC3)c12` (stereo not drawn), the growth is 65.2%.

Regarding `CCN(CCNc1ccc(C)c2sc3ccccc3c(=O)c12)CC(C)(C)O`, the growth was 87.1%.

As for `CCCCCCCCCCCCCCCCCCOc1ccccc1CC(=O)OCCC[N+](C)(C)C`, the growth was 43.8%.

As for `COc1ccc(C(=NN=C(N)N)c2ccc(OC)cc2)cc1`, the growth is 56.7%.

On to `Cc1c(C(=O)N[C@@H](Cc2ccccc2)C(=O)C(=O)NCCc2ccccc2)[nH]c2ccccc2c1=O`, for which the growth is 98.6%.

`CC1(c2ccccc2)NC(=O)N(NC(=O)CSc2nc(-c3cccs3)nc3ccccc23)C1=O` (stereo not drawn): the growth is 82.4%.

For the compound `CCN(CC)Cc1cccc(C(=O)OC)c1`, the growth was 99.6%.

For the compound `CCCCc1ccc(Nc2ccc(Nc3ccc(CCCC)cc3S(=O)(=O)O)c3c2C(=O)c2ccccc2C3=O)c(S(=O)(=O)O)c1`, the growth was 99.8%.

For `O=C(Nc1ccc(Cl)cc1)Nc1ccc(Cl)c(C(F)(F)F)c1`, the growth is 19.9%.

In the case of `COc1cc(/C=N/Nc2ncc(-c3cc4cc5c(cc4o3)OCO5)s2)cc(OC)c1OC`, the growth is 30%.

On to `COc1ccc(-c2nc3c(N)c(CO)c(C)nc3o2)cc1`, for which the growth is 110%.

Consider `c1ccc(Nc2nc(-c3ccccn3)cs2)nc1`, for which the growth is 14.4%.

Regarding `Cc1ccc(S(=O)(=O)Oc2cc(OS(=O)(=O)c3ccc(C)cc3)cc(OS(=O)(=O)c3ccc(C)cc3)c2)cc1`, the growth was 107%.

With `COc1ccc(NC(=O)c2nc(-c3cc(OC)c(OC)c(OC)c3)n(-c3cccc4ccccc34)n2)cc1OC`, the growth is 52.5%.

`COc1ccc(C2C(c3nn[nH]n3)=C(N)Oc3c2ccc2ccccc32)cc1` (stereo not drawn): the growth was 83.8%.

The values above are taken from PubChem BioAssay (NCI).
